PubChem BioAssay AID743126 (The Scripps Research Institute Molecular Screening Center, 2013)
The whole screen tested about 370,000 compounds, of which about 2,100 (0.57%) were called active. Shown is part of a subset that was picked to be rich in actives. Values without a mark were called inactive.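 The calls were made as follows: active = inhibition above mean plus 3 SD of compounds lying within the high and low control bounds (cut at about 19% in these data); inactive = the rest.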

biological target: Group 3 secretory phospholipase A2 (Homo sapiens) (UniProt Q9NZ20); test: human group III sPLA2 inhibitors, primary screen, biochemical, QFRET, BODIPY PC-A2 liposome substrate (AID 743126); settings: QFRET BODIPY PC-A2 liposome hydrolysis, fluorescence; at 12.2 µM; stronger effect = higher value;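 also: 0% = median of test compound wells and 100% = no enzyme DMSO wells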
Sequence (Q9NZ20 whole entry, looked up): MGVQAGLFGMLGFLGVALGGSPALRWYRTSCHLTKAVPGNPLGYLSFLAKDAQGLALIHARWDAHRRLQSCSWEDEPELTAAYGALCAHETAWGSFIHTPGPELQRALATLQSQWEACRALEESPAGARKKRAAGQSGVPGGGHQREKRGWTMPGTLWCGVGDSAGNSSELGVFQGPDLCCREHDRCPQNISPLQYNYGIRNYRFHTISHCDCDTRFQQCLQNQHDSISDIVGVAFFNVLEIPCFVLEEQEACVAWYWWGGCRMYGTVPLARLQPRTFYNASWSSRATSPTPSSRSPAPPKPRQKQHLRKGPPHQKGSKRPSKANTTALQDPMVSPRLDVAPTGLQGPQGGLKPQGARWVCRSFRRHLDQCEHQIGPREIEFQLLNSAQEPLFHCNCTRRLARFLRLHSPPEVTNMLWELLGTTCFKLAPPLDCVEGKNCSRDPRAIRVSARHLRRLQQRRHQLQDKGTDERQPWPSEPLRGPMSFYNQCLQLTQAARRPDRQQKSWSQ

Row | SMILES | inhibition
1 | COc1ccc(-n2c(SCC(=O)Nc3ccc4c(c3)OCCO4)nnc2-c2ccc(Cl)cc2)cc1 | 0.31%
2 | O=C(CSc1ccccc1F)NC1CCS(=O)(=O)C1 (stereo unspecified) | 1.4%
3 | CCOC(=O)CNC(=O)/C=C/c1c(Cl)cccc1Cl | -5.13%
4 | O=C(c1cn(-c2ccccc2)nc1-c1cccnc1)N1CCN(S(=O)(=O)c2ccccc2F)CC1 | -9.4%
5 | COc1ccc2c(c1)c(=Cc1ccc(N(C)C)cc1)c1cc(-c3ccccc3)[n+](C)n12 | 31.7% (active)
6 | Cc1ccccc1-n1c(SCC(=O)Nc2cccc3ccccc23)nc(O)cc1=O | -4.85%
7 | O=S1(=O)c2c(cccc2N2CCSCC2)Oc2ccccc2CN1Cc1cn(Cc2ccc(F)cc2)nn1 | 2.55%
8 | Cc1ccc(OCc2nnc(SC/C=C/c3ccccc3)n2Cc2ccco2)cc1 | -14.9%
9 | CC(C)CNC(=O)OCc1cn(Cc2ccc(F)cc2)nn1 | 1.52%
10 | CCOc1ccc(/C=N/NC(N)=S)cc1 | 19.5% (active)
11 | CCN(CC(=O)NC1CCS(=O)(=O)C1)S(=O)(=O)c1ccccc1 (stereo unspecified) | 22.4% (active)
12 | COC(=O)c1cccnc1NC(=S)NC(C)C | 11.5%
13 | C=CCN(Cc1ccc2c(c1)OCO2)C(C#CC1CC1)C(C)(C)C (stereo unspecified) | 7.02%
14 | CCCNC(=O)Nc1ccc2c(c1)C(=O)N(C)[C@H]1CC[C@H](CC(=O)NCC3CCCCC3)O[C@@H]1CO2 | -24.2%
15 | CCCOc1ccc(Oc2c(Cl)cnn(Cc3cccc4ccccc34)c2=O)cc1 | 3.84%
16 | CCn1c(SCC(C)=O)nc2sc3c(c2c1=O)CCCC3 | -63%
17 | Nc1ccc(Nc2ccccc2)cc1 | 19.5% (active)
18 | Cc1cccc(N2CCN(c3ccc(NC(=O)/C=C\C(=O)O)cc3)CC2)c1 | 20.7% (active)
19 | CCN(C(=O)[C@@H](C1CC1)[C@@H](O)c1ccc2ccccc2c1)c1ccccc1 | 4.03%
20 | CC(C)(C)c1ccc(C(=O)Nc2cc(Cl)c(Br)cc2C(=O)O)cc1 | -12.9%
21 | COc1cc(/C=N/n2c(C)n[nH]c2=S)ccc1OCc1ccccc1 | 20.9% (active)
22 | C[C@H]1CCC/C=C/C(=O)c2c(O)cc(O)cc2CC(=O)O1 | 4.76%
23 | CC(C(=O)Nc1ccc(F)c(F)c1F)N1CCCCCC1 (stereo unspecified) | 7.49%
24 | CC1CCN(C(=S)NC2CC3CCC2C3)CC1 (stereo unspecified) | 14.4%
25 | NC(=O)C1(C(N)=O)OC1c1ccc(Cl)cc1Cl (stereo unspecified) | -4.76%
26 | Cn1c2c(c(=O)n(C)c1=O)[C@@H]1c3c(ccc4ccccc34)OC[C@@H]1CO2 | 1.04%
